Experimental data reported in PubChem BioAssay (NCI).
The panel holds about 83,000 compounds, 20% with a hit somewhere; the sample as a whole holds those more often.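 Growth was measured after 48 h exposure to one concentration of compound in 96-well plates. Values under 10 count as active.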 The source made the active and inactive calls.

Test system: SK-MEL-2 melanoma
Assay: NCI-60 one-dose screen, 48 h (100 = growth as untreated, 0 = no growth, -100 = all killed)
Details: 10 µM unless noted

Compound	growth
CCN(C(C)=O)c1ccc([N+](=O)[O-])cc1	107% (inactive)
O=S(=O)(c1ccc(NC(=S)NCc2cccnc2)cc1)N1CCCCC1	41.6% (inactive)
O=S1(=O)c2ccccc2Oc2ccccc21	100% (inactive)
C/C(=N\N=C(/C)c1cccc([N+](=O)[O-])c1)c1cccc([N+](=O)[O-])c1	90.8% (inactive)
OC(CBr)CCBr (configuration not stated)	124% (inactive)
CC(=O)NC(CCc1ccc(Cl)c(Cl)c1)c1cccc(O)c(=O)c1 (configuration not stated)	17.8% (inactive)
CCCCCCCCCCCCCCCCCC(=O)NCCNC(=O)CCCCCCCCCCCCCCCCC	90.2% (inactive)
COC1CC(OC(=O)c2ccc([N+](=O)[O-])cc2)C(COC(=O)c2ccc([N+](=O)[O-])cc2)O1 (configuration not stated)	127% (inactive)
CC(=O)NC(O)C(Cl)Cl (configuration not stated)	100% (inactive)
CC(=O)c1cccc(O)c1	103% (inactive)
C1C[S+]2CC[S+]1CC2	101% (inactive)
COC1OC(C(COC(C)=O)OC(C)=O)C(OC(C)=O)C(OC(C)=O)C1OC(C)=O (configuration not stated)	113% (inactive)
Cn1/c(=N\N=C\c2ccccc2OCCO)sc2ccccc21	104% (inactive)
CC(C)(N)CO[C@H]1C[C@H]2CC[C@@]1(C)C2(C)C	108% (inactive)
CCCC(=O)CC(=O)c1ccccc1	78.5% (inactive)
Cc1onc(-c2ccccc2Cl)c1C(=O)Cl	113% (inactive)
COC1OC(C(O)C(O)CO)C(O)C(O)C1O (configuration not stated)	99.5% (inactive)
Cc1cc(=O)n(Nc2ccccc2)c(O)c1C#N	96.4% (inactive)
ClCC(Cl)C1CCC(Cl)C(Cl)C1 (configuration not stated)	110% (inactive)

Compound	growth
C=CCC(O)C=C (configuration not stated)	106% (inactive)
CCOC(=O)c1ccc(Nc2sc(C(=O)c3ccc(Br)cc3)c(N)c2C#N)cc1	21.7% (inactive)
CNc1ccccc1C(=O)N/N=C/C=C/c1ccccc1	3.74% (active)
CC(C)=CCC[C@@H](C)[C@H]1CC[C@@]2(C)C3=C(CC[C@]12C)[C@@]1(C)CC[C@H](O)C(C)(C)[C@@H]1CC3	118% (inactive)
Cc1[nH]nc(C(N)=O)c1[N+](=O)[O-]	119% (inactive)
CC(O)C(F)(F)C(F)(F)C(F)(F)F (configuration not stated)	111% (inactive)
CC1(C)CCC(C)(C)NC(=S)N1	94.1% (inactive)
CCOC(=O)CNC	117% (inactive)
CCCCNc1ccc(-c2ccc(NCCCC)cc2)cc1	101% (inactive)
O=S(=O)(O)c1ccc(O)c(C2CCCCC2)c1	102% (inactive)
C1=NCCc2ccccc21	99.7% (inactive)
C=CC1=NC(C)(C)CC(C)O1 (configuration not stated)	112% (inactive)
Cc1ccc(NC(=S)N2CCOCC2)cc1C	100% (inactive)
COC(=O)c1cccc([N+](=O)[O-])c1	94.1% (inactive)
CCN(CC)CCN1CNC(=S)NC1	95.1% (inactive)
COc1cc2c(c(OC)c1OC)-c1ccc(SC)c(=O)cc1[C@@H](NC1OC(CO)C(O)C(O)C1O)CC2 (some centres not stated)	4.69% (active)
CCOC(C=O)OCC	102% (inactive)
CCOC(=O)CSCCC#N	105% (inactive)
